From PubChem BioAssay AID1036 (National Center for Advancing Translational Sciences (NCATS), 2008)
Records with an inconclusive call do not appear. The source made the active and inactive calls. Calls come from the whole dose curve.

Assay: NSCLC 1 Cell Viability Secondary Assay for qHTS Assay for Epigenetic Modulator
Details: NSCLC 1 cells viability, MTS absorbance, 4 days
Text: NIH Molecular Libraries Screening Centers Network [MLSCN] NIH Chemical Genomics Center [NCGC] MLSCN Grant: 1 X01 MH079860-01 Assay Provider: Elisabeth D. Martinez, University of Texas SW Medical Center NCGC Assay Overview: This secondary assay characterizes selected actives identified in the qHTS of the Locus Derepression (LDR) assay (PubChem AID 597). The LDR assay detects the derepression of a GFP reporter that is stably integrated in a region of the genome of murine c127i mammary cells that is presumably silenced. Compounds that cause derepression of the locus to express GFP are identified by enumerating GFP positive cells using a laser-scanning microplate cytometer. […] NSCLC 1 cell viability was measured using Cell Titer 96 AQueous One (Promega), an assay which detects the ability of metabolically active cells to reduce a tetrazolium salt substrate (MTS), into a soluble formazan product that can be measured by colorimetry.
NCGC Assay Protocol Summary NSCLC 1 cells were plated in 96-well flat bottom tissue culture dishes (Corning) and grown overnight at 37 C and 5% CO2, then treated with compounds, incubated 4 days, and assayed for viability using the Cell Titer 96 AQueous One kit (Promega) according to the manufacturer's protocol. Absorbance at 490 nm and 650 nm (reference) was measured by a Spectra Max (Molecular Devices). […]

## CN1CSC(=S)N(C)C1
  outcome: inactive
